# Source: PubChem BioAssay (NCATS)
# Inconclusive results are not listed. Unmarked numbers belong to inactive results. The call rests on the fitted dose curve; in most records, active means well fitted inhibition curve with a large enough effect; inconclusive means small, poorly fitted or top-dose-only effect; inactive means flat fitted curve, though single readings scatter.
# Biological target: Calcium and integrin-binding protein 1 (Homo sapiens) (UniProt Q99828)
# Experiment: Primary qHTS for Identification of Calcium Integrin Binding Protein 1 (CIB1) Competitor (AID 1508620);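 further: GST tagged CIB1 binding a fluorescein labelled alphaIIb integrin peptide tracer; top concentration of the series differs between compounds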
# Conditions: CIB1-GST / FITC-alphaIIb peptide fluorescence polarization; series mostly up to 114 µM; activity change, negative = inhibition: at the top concentration
# Method in brief: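 Fluorescence polarization competition: CIB1-GST (1 uM final) preincubated with compound 15 min at room temperature, then FITC-labeled alphaIIb peptide (100 nM final) added for another 15 min. Polarization read at Ex 480/Em 540.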
# On the % scale 0 is the no-effect control and ±100 the full control effect.
# Sequence of Calcium and integrin-binding protein 1 (Homo sapiens) (Q99828 whole entry, looked up): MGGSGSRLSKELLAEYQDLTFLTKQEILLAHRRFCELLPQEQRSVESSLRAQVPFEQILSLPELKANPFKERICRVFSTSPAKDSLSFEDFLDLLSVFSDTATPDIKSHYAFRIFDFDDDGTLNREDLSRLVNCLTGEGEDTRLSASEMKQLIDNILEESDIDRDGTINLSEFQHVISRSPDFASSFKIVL
row,Structure (SMILES),"activity change, negative = inhibition"
1,COc1cc(F)c(S(=O)(=O)N2CCN(S(=O)(=O)c3cccs3)CC2)c(F)c1,-0.892%
2,O=C(O)c1ccc2c(c1)C(=O)N([C@H](Cc1cccc3ccccc13)C(=O)O)C2=O,0.912%
3,Cc1c(P(=S)(c2ccccc2)c2ccccc2)c2ccccc2n1CCCc1ccccc1,1.89%
4,CC(C)Oc1cccc(-c2cnc(N3CCC(C(N)=O)CC3)s2)c1,1.76%
5,COc1ccc(C(F)(F)F)cc1NC(=O)C(OC(=O)CNC(=O)c1ccccc1)c1ccccc1 (centres undefined),2.97%
6,CCCCN1C(=O)c2ccccc2NC1c1ccc(OC)c(COc2c(C)cc(NC(C)=O)cc2C)c1 (centres undefined),1.72%
7,OCC#CCSc1nnc(-c2cccc3ccccc23)o1,0.741%
8,COc1cccc(C2c3c(ncn(-c4ccc(NC(C)=O)cc4)c3=N)Oc3ccc4ccccc4c32)c1 (centres undefined),8.37%
9,Cc1cc(NS(=O)(=O)c2ccc(NC(=O)Cc3ccc(Cl)c(Cl)c3)cc2)on1,-25.2%
10,O=C(O)c1ccc2c(c1)C(=O)N([C@]1(C(=O)O)CC1c1ccccc1)C2=O (some centres undefined),6.55%
11,O=C(CN(Cc1cccc2ccccc12)C1CC1)Nc1ccc(N2CCOCC2)cc1,5.3%
12,N#Cc1ccc(-c2ccc(CNc3ccc(N4CCCCC4)cc3)o2)cc1,-10.2%
13,N#Cc1nc(NCC(F)F)c2ncn(-c3cc(F)cc(F)c3)c2n1,5.7%
14,Cc1cnc(-c2ccccc2C(C)C)nc1NCC1CCN(C)CC1,2.08%
15,COc1cc(OC)c2c(c1)OC(=O)CC2c1ccc2c(c1)OCO2 (centres undefined),-0.25% [at 228 µM]
16,Cc1cnc(-c2ccccc2CO)nc1NCC1CCN(c2cccnc2)CC1,2.79%
17,O=S(=O)(c1ccc2c(c1)OCCO2)N1CCN(S(=O)(=O)c2ccccc2F)CC1,-3.67%
18,O=C(Nc1ccc(Cl)c(C(F)(F)F)c1)Nc1cccc(-c2ccncc2)n1,-1.54%
19,CC(C)c1ccccc1-c1ncc(N)c(NCc2ccc(-c3cccnc3)cc2)n1,-2.2%
20,CCOc1ccccc1-c1nnc2n1N=C(c1cc(OC)cc(OC)c1)CS2,-1.16%

row,Structure (SMILES),"activity change, negative = inhibition"
1,Cn1ccc2cc(-c3csc(N4CCC(C(N)=O)CC4)n3)ccc21,2.24%
2,COc1cc(Nc2nc(-c3ccncc3)nc3ccccc23)ccc1NS(C)(=O)=O,2.02%
3,O=S1(=O)N=C(Oc2ccc3ccccc3c2)c2ccccc21,-11.1%
4,CCOc1ccc(CCNC(=O)c2ccc3[nH]ccc3c2)cc1OCC,0.152%
5,COc1ccc(C2=Nn3c(nnc3-c3cccc(OC)c3)SC2)cc1,2.19%
6,Cc1ccc(Cn2ncc3c4sc(C)cc4n(C)c3c2=O)cc1,2.1%
7,Cc1noc(C)c1-c1cccc(-c2nn3c(=O)cc(N4CCNCC4)nc3s2)c1,-3.2%
8,Cc1ccc(-n2c(=O)ccc(=O)n2CC(=O)NCCc2ccccc2)cc1,5.84%
9,Cc1ccccc1Nc1nc(C#N)nc(NC2CCCC2)n1,-0.329%
10,CC(=O)c1ccc(N2CCN(S(=O)(=O)c3ccc4[nH]c(=O)oc4c3)CC2)cc1,7.81%
11,Fc1cc(Nc2nc(-c3ccncc3)nc3ccccc23)ccc1C(F)(F)F,2.78%
12,O=S(=O)(c1cccc(O)c1)N1CCN(S(=O)(=O)c2c(F)cccc2F)CC1,4.37%
13,Cc1ccc(OCCn2c(CCNC(=O)C3CCOCC3)nc3ccccc32)cc1,7.79%
14,Oc1ccc(CNc2cccc(F)c2)c2cccnc12,13.5%
15,Cc1ccc(-c2ccc(CNc3nc(-c4ccccc4C(C)C)nc4ccsc34)cc2)cn1,-0.0866%
16,O=C1CCCC2=C1C(c1[nH]ncc1Cl)N=C(Nc1nc3cc(Cl)ccc3o1)N2 (centres undefined),-5.19%
17,COc1ccc(OCc2nnc3n2N=C(c2ccccc2)CS3)cc1,-1.95%
18,O=C(Nc1ccccc1)c1cccs1,4.01%
19,N#Cc1c(-c2ccc(Cl)cc2)no[n+]1[O-],-2.28%
